# Test results as given in PubChem BioAssay (NCATS).
# A number with no mark means an inactive call. Records with an inconclusive call do not appear. A call without a number means that no potency is given here. Active and inactive are the calls of the source. Unless noted, calls come from the whole dose curve; as a rule, active = well fitted curve in the direction sought with a large enough effect; inconclusive = small, poorly fitted or top-dose-only effect, or another doubt; inactive = no such curve, though single readings can be large; an effect the other way counts as inactive or inconclusive.
# Tests used:
# [1] = qHTS assay for small molecule activators of the nuclear factor-kappa B (NF-kB) signaling pathway (AID 651749; active = well fitted activation curve with a large enough effect in the signal ratio; the % refers to the signal ratio; note: series mostly up to about 77 µM); conditions: NF-kB-bla ME-180 cells, beta-lactamase FRET ratio, 16 h; active compounds read high
# In short: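 Stably transfected ME-180 line; NF-kB response element upstream of beta-lactamase. Treatment: compound or DMSO, 16 hr. Detection: fluorescent FRET substrate.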
# [2] = qHTS assay for environmental chemicals that activate the Aryl hydrocarbon Receptor (AhR) signaling pathway (AID 651777); conditions: 1A2-DRE human hepatoma cells, luciferase, 24 h; activation: active compounds read high; note: nearly all actives have a fitted effect of over 15% in size
# In short: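 Human hepatoma 1A2-DRE cells stably carrying a DRE/CYP1A2 promoter–luciferase reporter, 1,200 cells/well, exposed to compound 24 hr at 37 C. Luciferase read by One-Glo luminescence after 30 min at room temperature; increased signal marks AhR activation.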
# [3] = target: Peroxisome proliferator-activated receptor alpha (Homo sapiens) (UniProt Q07869); experiment: qHTS assay for small molecule agonists of the peroxisome proliferator-activated receptor alpha (PPARalpha) signaling pathway (AID 651778); conditions: PathHunter PPARalpha complementation, chemiluminescence, 6 h; active compounds read high
# In short: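 Chemiluminescence from complemented enzyme reported PPARalpha activation in cells after 6 hr of compound treatment at 37 C. The detection reagent was incubated for 60 min at room temperature, and compounds were scored as agonists.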
# [4] = qHTS assay for small molecule agonists of the antioxidant response element (ARE) signaling pathway measured by Nrf2-dependant transcriptional activity - cell viability counter screen (AID 720653; active = well fitted curve in the direction sought with a large enough effect in the repeat runs; an effect the other way counts as inactive or inconclusive; note: potency is the fitted concentration of half-maximal effect); conditions: ARE-bla HepG2 viability, CellTiter-Glo ATP luminescence, 16 h; max response: active compounds read low
# In short: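 Cytotoxicity counter screen: intracellular ATP quantified by CellTiter-Glo luminescence in the same ARE-bla HepG2 plates, after 16 h compound exposure and a 2 h beta-lactamase substrate step.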
# [5] = qHTS assay for cell viability of HEK293 cells (AID 743288); conditions: ATP luminescence (CellTiter-Glo), 18 h; max response: active compounds read low; note: nearly all actives have a fitted effect of over 50% in size; note: potency is the fitted concentration of half-maximal effect
# In short: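 Parental HEK293 cells were seeded at 2,000 cells/well, rested at least 5 h at 37 C, then exposed to compounds in DMSO for 18 h at 37 C. Viability was read as ATP-dependent luciferase luminescence after 30 min at room temperature.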
# [6] = target: Arylsulfatase A (Homo sapiens) (UniProt P15289); experiment: qHTS screen for enhancers of Arylsulfatase A (ASA1): LOPAC Validation Assay (AID 720538)
# In short: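 SV40-transformed skin fibroblasts from an MLD patient (ASA-I179S) were treated with compounds for 48h at 37 degree C, then lysed with 0.5mM pNCS final substrate for 14h at room temperature; NaOH stop, fluorescence read (Ex=525 nm; Em=598 nm).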
# [7] = qHTS for compounds that reverse cellular toxicity of Amyloid beta (A-beta) peptide in yeast: LOPAC Validation Assay (AID 720559)
# In short: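 Yeast cells expressing toxic A-beta were combined with pinned compounds in growth medium and incubated 48 hr at 30 C. Growth was read as absorbance at 600 nm and normalized to DMSO and to an equimolar FeCl3/clioquinol positive control.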
# [8] = qHTS for Activators of Parkin Expression: LOPAC Validation Assay (NLuc Reporter) (AID 720572; note: potency is the fitted concentration of half-maximal effect)
# In short: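 Parkin promoter-driven FLuc/NLuc neuronal reporter cells; 24 h plating, 7-pt dose response, 24 h at 37 C/5% CO2; FLuc then NanoLuc reagent, 10 min each, luminescence; DMSO/positive control normalized.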
# [9] = qHTS for Activators of Parkin Expression: LOPAC Validation Assay (FLuc Reporter) (AID 720573)
# In short: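 Neuronal cell line stably carrying FLuc/NLuc coincidence reporter under Parkin promoter; cells plated 24 h, then compounds added in 7-point dose response for 24 h at 37 C. FLuc luminescence read; normalized to DMSO and positive control (100%).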
# [10] = target: T1, Hexokinase-4 (Homo sapiens) + Glucokinase regulatory protein (Homo sapiens) (UniProt P35557+Q14397); experiment: qHTS assay for inhibitors of recombinant human GCK-GKRP interaction: Diaphorase-coupled assay (AID 743205); note: potency is the fitted concentration of half-maximal effect
# In short: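 GST-GCK (10 nM) with FLAG-GKRP (10 nM), 5 mM glucose and 0.4 mM ATP in pH 7.6 Hepes; compounds preincubated 20 min with substrate. G6PDH/diaphorase coupling converts resazurin to resorufin, read kinetically (ex 525/em 590 nm) for 30 min.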
# [11] = target: T1, Hexokinase-4 (Homo sapiens) + Glucokinase regulatory protein (Homo sapiens); experiment: qHTS assay for inhibitors of recombinant human GCK-GKRP interaction: ADP-Glo assay (AID 743206)
# In short: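 GST-GCK and FLAG-GKRP (15 nM each in the dispensed mix, with 2 uM S6P) react with 0.4 mM ATP and 5 mM glucose (final) in Hepes pH 7.6 for 60 min at room temperature. ADP is measured by ADP-Glo luminescence.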
# [12] = target: T1, Hexokinase-4 (Homo sapiens) + Glucokinase regulatory protein (Homo sapiens); experiment: qHTS assay for inhibitors of recombinant human GCK-GKRP interaction: HTRF assay (AID 743207)
# In short: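 GST-GCK and FLAG-GKRP (5 nM each) were combined with 2 uM S6P in pH 7.1 Hepes/MgCl2/KCl/DTT buffer, then compound and anti-FLAG XL665/anti-GST K antibodies were added. After 60 min at room temperature, HTRF 665/615 nm emission was read.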
# [13] = qHTS assay for small molecule disruptors of the mitochondrial membrane potential - 1 hr assay (AID 651754; calls by dose curve; note: potency is the fitted concentration of half-maximal effect; nearly all actives have a fitted effect of over 35% in size)
# In short: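 HepG2 cells, attached overnight at 37C, were exposed to compound or DMSO vehicle for 1 hr at 37C, 5% CO2, then stained with Mito-MPS dye for 30 min. Red aggregate versus green monomer fluorescence reports membrane potential.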
# [14] = qHTS assay for small molecule disruptors of the mitochondrial membrane potential - 5 hr assay (AID 651755; calls by dose curve; note: potency is the fitted concentration of half-maximal effect; nearly all actives have a fitted effect of over 40% in size)
# In short: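 HepG2, 2,000 cells/well, overnight attach; cpd or DMSO 5 hr, 37C/5% CO2; Mito-MPS 30 min 37C; fluor 490/535 + 540/590 nm.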
# [15] = target: Nuclear receptor ROR-gamma (Homo sapiens) (UniProt P51449); experiment: qHTS assay for small molecule antagonists of the retinoid-related orphan receptor gamma (ROR-gamma) signaling pathway (AID 651802); note: potency is the fitted concentration of half-maximal effect; nearly all actives have a fitted effect of over 60% in size
# In short: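 CHO cells carrying TET-inducible ROR-gamma and an ROR response element–luciferase reporter were exposed to compound, then induced with doxycycline. After 16hr at 37C, luminescence was read; lower signal indicates antagonism.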
# [16] = qHTS assay for small molecule agonists of the antioxidant response element (ARE) signaling pathway measured by Nrf2-dependant transcriptional activity (AID 720636; active = well fitted curve in the direction sought with a large enough effect in the repeat runs; an effect the other way counts as inactive or inconclusive)
# In short: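 ARE-luc HepG2 cells carrying an Nrf2-responsive luciferase reporter, in medium with 1% dialyzed FBS, exposed to compound for 16 hr at 37 C, 5% CO2. Luminescence read 30 min after ONE-Glo addition.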
# [17] = qHTS assay for small molecule antagonists of the retinoid-related orphan receptor gamma (ROR-gamma) signaling pathway - cell viability counter screen (AID 720652; active = well fitted curve in the direction sought with a large enough effect in the repeat runs; an effect the other way counts as inactive or inconclusive;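 note: potency is the fitted concentration of half-maximal effect; compound exposure lasted 16 hr before ATP read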)
# In short: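 Counter screen in CHO cells carrying TET-inducible ROR-gamma and an ROR response element-luciferase reporter; cells plated 5 hr, compound pinned, doxycycline added, then 16 hr at 37 C. Viability read as intracellular ATP by CellTiter-Glo luminescence.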
# [18] = qHTS Assay for Identifying Gametocytocidal Compounds (AID 743244); note: potency is the fitted concentration of half-maximal effect;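 for max response: actives lower the fluorescent signal which means gametocytes are killed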; conditions: P. falciparum 3D7 stage III-V gametocytes, alamarBlue, 72 h; max response: active compounds read low
# In short: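 A resazurin-based viability read-out was applied to mature P. falciparum gametocytes: 72 h compound treatment, then 24 h dye incubation, with falling fluorescence signalling gametocytocidal effect.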
# Chain of Arylsulfatase A (Homo sapiens) (P15289 whole entry, looked up): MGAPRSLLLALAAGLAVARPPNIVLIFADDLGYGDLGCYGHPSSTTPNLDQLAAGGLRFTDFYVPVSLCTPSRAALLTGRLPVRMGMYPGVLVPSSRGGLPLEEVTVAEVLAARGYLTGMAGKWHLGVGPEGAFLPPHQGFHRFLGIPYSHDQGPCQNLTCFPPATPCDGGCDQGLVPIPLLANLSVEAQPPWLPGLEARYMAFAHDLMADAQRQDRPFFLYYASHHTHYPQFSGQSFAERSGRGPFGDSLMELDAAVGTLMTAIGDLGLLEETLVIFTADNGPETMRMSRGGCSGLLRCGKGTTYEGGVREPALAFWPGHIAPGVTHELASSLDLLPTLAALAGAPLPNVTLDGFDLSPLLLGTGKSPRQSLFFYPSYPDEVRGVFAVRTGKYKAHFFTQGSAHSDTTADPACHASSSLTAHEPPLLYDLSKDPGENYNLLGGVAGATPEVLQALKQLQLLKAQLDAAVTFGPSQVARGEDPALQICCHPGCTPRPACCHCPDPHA
# Chain of Peroxisome proliferator-activated receptor alpha (Homo sapiens) (Q07869 whole entry, looked up): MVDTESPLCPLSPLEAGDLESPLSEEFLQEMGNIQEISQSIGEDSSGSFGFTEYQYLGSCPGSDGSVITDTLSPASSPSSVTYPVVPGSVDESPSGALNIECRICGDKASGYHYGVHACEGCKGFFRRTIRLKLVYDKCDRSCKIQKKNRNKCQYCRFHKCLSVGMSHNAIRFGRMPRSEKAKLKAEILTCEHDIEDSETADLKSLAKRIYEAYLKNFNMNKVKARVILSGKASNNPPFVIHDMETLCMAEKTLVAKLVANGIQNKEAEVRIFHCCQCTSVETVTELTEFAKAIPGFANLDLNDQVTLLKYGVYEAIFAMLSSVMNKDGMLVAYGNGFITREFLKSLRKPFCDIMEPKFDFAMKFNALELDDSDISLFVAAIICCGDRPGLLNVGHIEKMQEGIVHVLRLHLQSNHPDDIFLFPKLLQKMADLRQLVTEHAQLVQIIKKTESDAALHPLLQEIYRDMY
# T1 sequence (P35557 whole entry, looked up): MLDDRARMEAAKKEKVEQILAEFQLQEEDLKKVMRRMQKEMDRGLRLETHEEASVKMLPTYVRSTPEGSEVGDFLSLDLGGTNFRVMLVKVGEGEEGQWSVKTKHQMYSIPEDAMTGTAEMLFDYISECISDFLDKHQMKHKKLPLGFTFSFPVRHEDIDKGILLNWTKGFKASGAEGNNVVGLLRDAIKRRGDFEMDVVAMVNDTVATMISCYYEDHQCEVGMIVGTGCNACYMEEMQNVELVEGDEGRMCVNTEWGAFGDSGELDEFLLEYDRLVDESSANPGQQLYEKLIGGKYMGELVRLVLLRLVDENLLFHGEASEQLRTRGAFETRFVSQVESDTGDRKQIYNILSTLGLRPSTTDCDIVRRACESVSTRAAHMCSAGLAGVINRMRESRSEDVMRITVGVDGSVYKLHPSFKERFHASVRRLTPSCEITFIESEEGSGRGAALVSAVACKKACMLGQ
# T1 sequence (Q14397 whole entry, looked up): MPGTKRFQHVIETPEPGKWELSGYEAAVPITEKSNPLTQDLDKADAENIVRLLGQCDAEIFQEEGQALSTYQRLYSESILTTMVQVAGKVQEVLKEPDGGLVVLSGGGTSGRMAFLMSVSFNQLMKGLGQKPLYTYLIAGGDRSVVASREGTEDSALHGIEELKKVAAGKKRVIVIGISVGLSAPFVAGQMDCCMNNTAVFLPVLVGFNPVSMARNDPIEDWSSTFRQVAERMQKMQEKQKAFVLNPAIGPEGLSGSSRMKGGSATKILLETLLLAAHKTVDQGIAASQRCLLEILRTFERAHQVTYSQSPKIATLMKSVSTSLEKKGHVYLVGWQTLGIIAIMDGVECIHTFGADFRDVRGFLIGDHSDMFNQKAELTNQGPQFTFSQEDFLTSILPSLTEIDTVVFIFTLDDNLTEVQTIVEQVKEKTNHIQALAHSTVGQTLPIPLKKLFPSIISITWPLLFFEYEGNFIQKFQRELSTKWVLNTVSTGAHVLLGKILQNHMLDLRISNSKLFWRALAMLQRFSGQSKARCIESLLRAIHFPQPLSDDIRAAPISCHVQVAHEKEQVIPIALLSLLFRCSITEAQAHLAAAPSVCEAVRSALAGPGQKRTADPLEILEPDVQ
# Chain of Nuclear receptor ROR-gamma (Homo sapiens) (P51449 whole entry, looked up): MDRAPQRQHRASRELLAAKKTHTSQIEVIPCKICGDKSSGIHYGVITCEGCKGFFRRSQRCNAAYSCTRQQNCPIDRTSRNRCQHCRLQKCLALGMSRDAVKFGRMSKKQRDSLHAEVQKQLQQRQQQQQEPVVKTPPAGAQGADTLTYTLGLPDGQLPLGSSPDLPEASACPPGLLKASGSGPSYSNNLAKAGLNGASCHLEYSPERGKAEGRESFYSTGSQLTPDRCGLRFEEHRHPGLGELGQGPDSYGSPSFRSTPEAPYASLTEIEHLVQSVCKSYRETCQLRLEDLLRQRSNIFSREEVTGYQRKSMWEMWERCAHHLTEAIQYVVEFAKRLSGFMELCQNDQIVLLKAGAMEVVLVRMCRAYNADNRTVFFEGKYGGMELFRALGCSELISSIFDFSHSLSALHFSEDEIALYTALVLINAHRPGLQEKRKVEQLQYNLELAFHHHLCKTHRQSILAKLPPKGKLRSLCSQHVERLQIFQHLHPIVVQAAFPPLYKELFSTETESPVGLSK
structure (smiles),measurement,setting,value
O=[N+]([O-])C(Br)(CO)CO,activation,[1],-3.37%
same,activation,[2],5.58%
same,max response,[3],0.217%
same,max response,[4],-12.6%
same,Potency,[5],50.1 µM (active)
CC(C)(C)c1cc(C=C(C#N)C#N)cc(C(C)(C)C)c1O,Potency,[6],inactive
same,outcome,[7],inactive
same,Potency,[8],inactive
same,outcome,[9],inactive
same,Potency,[10],inactive
same,outcome,[11],inactive
same,outcome,[12],inactive
Oc1ccc2c3c1O[C@H]1c4oc5ccccc5c4C[C@@]4(O)C(C2)N(CC2CC2)CCC314 (stereo partly drawn),Potency,[6],inactive
same,outcome,[7],inactive
same,Potency,[8],inactive
same,outcome,[9],inactive
same,Potency,[10],inactive
same,outcome,[11],inactive
same,outcome,[12],inactive
C[C@H]1CC[C@@H]2[C@@H](C)[C@H]3[C@H](C[C@H]4[C@@H]5CC=C6CC(O[C@@H]7O[C@H](CO)[C@H](O)[C@H](O[C@@H]8O[C@H](CO)[C@@H](O)[C@H](O)[C@H]8O)[C@H]7O[C@H]7O[C@@H](C)[C@H](O)[C@@H](O)[C@H]7O)CC[C@]6(C)[C@H]5CC[C@]34C)N2C1 (stereo partly drawn),Potency,[13],33.5 µM (active)
same,Potency,[14],33.5 µM (active)
same,activation,[2],-8.71%
same,max response,[3],-0.952%
same,Potency,[15],13.3 µM (active)
same,Potency,[16],inactive
same,Potency,[17],18.8 µM (active)
same,Potency,[4],44.7 µM (active)
same,max response,[18],-0.257%
same,Potency,[5],12.6 µM (active)
O=c1[nH]c(=O)n(Cl)c(=O)n1Cl,activation,[2],-2.06%
same,max response,[3],3.21%
same,Potency,[16],inactive
same,max response,[4],-11%
same,max response,[5],-3.48%
NC(=O)CI,Potency,[6],inactive
same,outcome,[7],inactive
same,Potency,[8],inactive
same,outcome,[9],inactive
same,Potency,[10],inactive
same,outcome,[11],inactive
same,outcome,[12],inactive
N[C@@]1(C(=O)O)CC[C@@H](C(=O)O)C1,Potency,[6],inactive
same,outcome,[7],inactive
same,Potency,[8],inactive
same,outcome,[9],inactive
same,Potency,[10],inactive
same,outcome,[11],inactive
same,outcome,[12],inactive
c1ccc2c(N3CCNCC3)cccc2c1,Potency,[6],inactive
same,outcome,[7],inactive
same,Potency,[8],inactive
same,outcome,[9],inactive
same,Potency,[10],inactive
same,outcome,[11],inactive
same,outcome,[12],inactive
Cc1[nH]c2ccc(O)cc2c1CCN,Potency,[6],inactive
same,outcome,[7],inactive
same,Potency,[8],inactive
same,outcome,[9],inactive
same,Potency,[10],inactive
same,outcome,[11],inactive
same,outcome,[12],inactive
Cc1o[nH]c(=O)c1CC(N)C(=O)O (stereo not drawn),Potency,[6],inactive
same,outcome,[7],inactive
same,Potency,[8],inactive
same,outcome,[9],inactive
same,Potency,[10],inactive
same,outcome,[11],inactive
same,outcome,[12],inactive
CP(=O)(O)C1=CCNCC1,Potency,[6],inactive
same,outcome,[7],inactive
same,Potency,[8],inactive
same,outcome,[9],inactive
same,Potency,[10],inactive
same,outcome,[11],inactive
same,outcome,[12],inactive
COc1ccc2c(c1)/C(=C/c1cnc[nH]1)C(=O)N2,Potency,[6],inactive
same,outcome,[7],inactive
same,Potency,[8],23.1 µM (active)
same,outcome,[9],inactive
same,Potency,[10],inactive
same,outcome,[11],inactive
same,outcome,[12],inactive
CCn1cnc2c(Nc3cccc(Cl)c3)nc(N[C@@H]3CCCC[C@@H]3N)nc21,Potency,[6],inactive
same,outcome,[7],inactive
same,Potency,[8],inactive
same,outcome,[9],inactive
same,Potency,[10],inactive
same,outcome,[11],inactive
same,outcome,[12],inactive
NCCCP(=O)(O)O,Potency,[6],inactive
same,outcome,[7],inactive
same,Potency,[8],inactive
same,outcome,[9],inactive
same,Potency,[10],inactive
same,outcome,[11],inactive
same,outcome,[12],inactive
CC(C)Nc1ccc(Nc2ccccc2)cc1,Potency,[14],59.6 µM (active)
same,max response,[3],-3.2%
same,max response,[4],-21.1%
same,Potency,[18],10 µM (active)
O=c1c2ccccc2[se]n1-c1ccccc1,Potency,[6],inactive
same,outcome,[7],inactive
same,Potency,[8],inactive
same,outcome,[9],inactive
same,Potency,[10],14.1 µM (active)
same,outcome,[11],inactive
same,outcome,[12],inactive
CC(Cc1ccc(OCC(=O)O)cc1)NCC(O)c1cccc(Cl)c1 (stereo not drawn),Potency,[6],inactive
same,outcome,[7],inactive
same,Potency,[8],inactive
same,outcome,[9],inactive
same,Potency,[10],inactive
same,outcome,[11],inactive
same,outcome,[12],inactive
CCCC[N+]1(C)C2CC(OC(=O)[C@H](CO)c3ccccc3)CC1C1OC12 (stereo partly drawn),Potency,[6],inactive
same,outcome,[7],inactive
same,Potency,[8],inactive
same,outcome,[9],inactive
same,Potency,[10],inactive
same,outcome,[11],inactive
same,outcome,[12],inactive
C[N+](C)(C)CC#CCOC(=O)Nc1cccc(Cl)c1,Potency,[6],inactive
same,outcome,[7],inactive
same,Potency,[8],inactive
same,outcome,[9],inactive
same,Potency,[10],inactive
same,outcome,[11],inactive
same,outcome,[12],inactive
C[C@H](N)Cc1cccc(C(F)(F)F)c1,Potency,[6],inactive
same,outcome,[7],inactive
same,Potency,[8],inactive
same,outcome,[9],inactive
same,Potency,[10],inactive
same,outcome,[11],inactive
same,outcome,[12],inactive
CC(=O)OCC1=C(C(=O)O)N2C(=O)[C@@H](NC(=O)CCC[C@@H](N)C(=O)O)[C@H]2SC1,Potency,[6],inactive
same,outcome,[7],inactive
same,Potency,[8],inactive
same,outcome,[9],inactive
same,Potency,[10],inactive
same,outcome,[11],inactive
same,outcome,[12],inactive
